Measurements as given in PubChem BioAssay AID1159580 (chemical genetic matrix, 2015).
Values joined by “and” are separate entries in the source; they are usually repeats but may differ in a detail not shown here. Identical values can stand only once. The campaign covered roughly 5,500 compounds. About 2,000 (36%) were called active. Inconclusive results (about 18%) are left out. No stated cut-off is given here; in the data, active means normalized growth mostly below about 0.91 (no sharp cut-off); inconclusive means no clear call, values can overlap the other calls; inactive means mostly above about 0.92. Some of the results follow.

Assay: chemical genetic growth profiling, strain panel (AID 1159580);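 further: tested at 20 µM; growth read once vehicle control cultures reached saturation at 30 °C; 1 = growth at the plate median or of vehicle wells; lower values mean less growth of the strain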
Details: S. cerevisiae deletion strains, growth OD

Measured: normalized growth

COc1ccc(C(Cl)=C(c2ccc(OC)cc2)c2ccc(OC)cc2)cc1
inactive: locus YAL021C, strain ccr4, hits give low values 1.04 | locus YAL026C, strain drs2, hits give low values 1.03 | locus YAL030W, strain snc1, hits give low values 1.03 | locus YBL061C, strain skt5, hits give low values 0.992 | locus YBR009C, strain hhf1, hits give low values 1.01 | locus YBR021W, strain FUR4, hits give low values 0.994 | locus YBR023C, strain chs3, hits give low values 0.993 | locus YBR171W, strain sec66, hits give low values 1.03 | locus YBR229C, strain ROT2, hits give low values 1.01 | locus YBR231C, strain swc5, hits give low values 1.03 | locus YBR279W, strain paf1, hits give low values 0.984 | locus YCL011C, strain gbp2, hits give low values 1.02 | locus YCL016C, strain dcc1, hits give low values 0.985 | locus YCL029C, strain bik1, hits give low values 1.01 | locus YCL061C, strain MRC1, hits give low values 1.03 | locus YCL069W, strain vba3, hits give low values 1.03 | locus YCR088W, strain abp1, hits give low values 1.02 | locus YDL005C, strain med2, hits give low values 1.03 | locus YDL035C, strain GPR1, hits give low values 0.989 | locus YDL040C, strain nat1, hits give low values 1.03 | locus YDL074C, strain BRE1, hits give low values 1.03 | locus YDL101C, strain DUN1, hits give low values 1.03 | locus YDL134C, strain PPH21, hits give low values 0.981 | locus YDL185W, strain tfp1, hits give low values 1.01 | locus YDL192W, strain arf1, hits give low values 1.02 | locus YDR001C, strain nth1, hits give low values 1.02 | locus YDR069C, strain doa4, hits give low values 0.993 | locus YDR101C, strain arx1, hits give low values 0.997 | locus YDR137W, strain rgp1, hits give low values 0.97 | locus YDR150W, strain NUM1, hits give low values 1.01 | locus YDR159W, strain sac3, hits give low values 1.01 | locus YDR162C, strain NBP2, hits give low values 1 | locus YDR195W, strain ref2 1.06 | locus YDR297W, strain sur2, hits give low values 1.02 | locus YDR318W, strain mcm21, hits give low values 1.01 | locus YDR334W, strain swr1, hits give low values 1.04 | locus YDR335W, strain msn5, hits give low values 1 | locus YDR388W, hits give low values 1.03 | locus YDR392W, strain spt3, hits give low values 1 | locus YDR502C, strain sam2, hits give low values 1.01 | locus YEL003W, strain gim4, hits give low values 1.03 | locus YEL037C, strain rad23, hits give low values 1.03 | locus YEL061C, strain CIN8 (second series), hits give low values 1.06 | locus YEL061C, strain CIN8, hits give low values 1.01 | locus YER015W, strain faa2, hits give low values 1.03 | locus YER016W, strain bim1, hits give low values 0.971 | locus YER110C, hits give low values 1.03 | locus YER111C, strain swi4, hits give low values 1.03 | locus YER155C, strain BEM2 (second series), hits give low values 1.03 | locus YER155C, strain BEM2, hits give low values 1.02 | locus YER167W, strain BCK2, hits give low values 1.01 | locus YFR010W, strain ubp6, hits give low values 1.02 | locus YGL078C, strain dbp3, hits give low values 1.01 | locus YGL086W, strain mad1, hits give low values 0.998 | locus YGL167C, strain pmr1, hits give low values 1.01 | locus YGL173C, strain kem1, hits give low values 1.03 | locus YGL227W, strain vid30, hits give low values 1.02 | locus YGL240W, strain doc1, hits give low values 1.05 | locus YGL248W, strain PDE1, hits give low values 1.03 | locus YGL253W, strain hxk2, hits give low values 0.999 | locus YGR135W, strain pre9, hits give low values 1.04 | locus YGR252W, strain gcn5, hits give low values 1.04 | locus YHR013C, strain ard1, hits give low values 1.04 | locus YHR027C, strain rpn1, hits give low values 0.989 | locus YHR030C, strain SLT2, hits give low values 1.01 and 0.939 | locus YHR079C, strain IRE1 (second series), hits give low values 1.02 | locus YHR079C, strain IRE1, hits give low values 0.963 | locus YHR094C, strain hxt1, hits give low values 1.03 | locus YHR129C, strain ARP1, hits give low values 1.02 | locus YHR142W, strain chs7, hits give low values 1.06 | locus YHR200W, strain rpn10, hits give low values 1.02 | locus YIL066C, strain RNR3, hits give low values 1 | locus YIL073C, strain SPO22, hits give low values 1.03 | locus YIL125W, strain kgd1, hits give low values 1.01 | locus YIR030C, strain dcg1, hits give low values 1.02 | locus YJL092W, strain hpr5, hits give low values 1.02 | locus YJL095W, strain BCK1 (second series), hits give low values 1.03 | locus YJL095W, strain BCK1, hits give low values 1.06 and 0.963 | locus YJL115W, strain asf1, hits give low values 1.02 | locus YJL129C, strain trk1, hits give low values 1.04 | locus YJL134W, strain LCB3, hits give low values 1.01 | locus YJL154C, strain vps35, hits give low values 1.03 | locus YJL164C, strain tpk1, hits give low values 1.01 | locus YJL166W, strain qcr8, hits give low values 1.04 | locus YJL168C, strain set2, hits give low values 1.03 | locus YJL187C, strain SWE1 (second series), hits give low values 1.04 | locus YJR043C, strain POL32, hits give low values 0.999 | locus YJR066W, strain TOR1, hits give low values 0.965 | locus YJR075W, strain HOC1, hits give low values 1.03
